Experiment [1] can be described thus: ATG_GRE_CIS: Attagene CIS-FACTORIAL HepG2 Assay for human Glucocorticoid Response Elements (GRE) (AID 2282947). As to conditions: HepG2 GRE cis-reporter, Attagene multiplex mRNA; actives raise or lower the signal. In a few lines:
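HepG2 cells transiently transfected with multiple cis-promoter reporter units measure endogenous TF activity; 24 h compound exposure. Reporter mRNA quantified by RT-PCR, FAM labelling, HpaI digestion and capillary electrophoresis; bidirectional fit vs DMSO baseline.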

The nature of experiment [2]: ATG_ISRE_CIS: Attagene CIS-FACTORIAL HepG2 Assay for human Interferon Regulatory Factor 1 (IRF1) binding to an Interferon-Stimulated Response Element (ISRE) (AID 2282948). The following applies: HepG2 ISRE cis-reporter (Attagene), mRNA transcription readout; actives raise or lower the signal. Put shortly:
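Quantitation relies on labelled RT-PCR fragments separated by capillary electrophoresis. Human HepG2 cells bearing cis-promoter reporter constructs were treated 24 h; DMSO served as baseline for bidirectional fitting.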

Experiment [3] is described as follows: ATG_M_32_CIS: Attagene CIS-FACTORIAL HepG2 Assay for M32 Transcription Factor (Internal Marker) (AID 2282949).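 Note: background control marker of the multiplexed CIS panel rather than a real target.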 As to conditions: HepG2 Attagene cis-factorial M32 reporter, mRNA; actives raise or lower the signal. In a few lines:
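Following 24 h chemical exposure of HepG2 cells transiently expressing cis-promoter reporter constructs, reporter transcript levels were determined by RT-PCR with fluorescent labelling and capillary electrophoresis, then fitted bidirectionally against DMSO.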

A short description of experiment [4]: ATG_M_06_CIS: Attagene CIS-FACTORIAL HepG2 Assay for M06 Transcription Factor (Internal Marker) (AID 2282950). The following applies: HepG2 Attagene CIS-FACTORIAL M06 internal marker reporter; actives raise or lower the signal. In a few lines: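 Terse: HepG2, transient MRTU transfection (FuGene 6), 24 h dosing; total RNA, oligo(dT) RT, PCR, FAM label, HpaI cut, capillary electrophoresis; bidirectional fit vs DMSO baseline; background-control endpoint.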

Experiment [5] addresses Hypoxia-inducible factor 1-alpha (Homo sapiens) (UniProt Q16665). As to the kind of experiment: ATG_HIF1a_CIS: Attagene CIS-FACTORIAL HepG2 Assay for human Hypoxia Inducible Factor 1 (HIF1A) (AID 2282951). As to conditions: HepG2 Attagene cis-factorial HIF1a reporter transcription; actives raise or lower the signal. Put shortly: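 HepG2, transient cis-reporter library, 24 h dosing. RNA → RT (oligo dT) → PCR → 6-FAM primer extension → HpaI → CE. Bidirectional curve fit vs DMSO.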

Experiment [6] deals with Hepatocyte nuclear factor 6 (Homo sapiens) (UniProt Q9UBC0). As to the kind of experiment: ATG_HNF6_CIS: Attagene CIS-FACTORIAL HepG2 Assay for human Hepatocyte Nuclear Factor 6 (HNF6) (AID 2282952). As to conditions: HepG2 Attagene cis-factorial HNF6 reporter transcription; actives raise or lower the signal. Put shortly:
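Multiplexed mRNA reporter assay in transfected HepG2; 24 h dosing; RT-PCR plus capillary electrophoresis fluorescence; DMSO-referenced bidirectional curve fitting.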

Experiment [7] addresses Heat shock factor protein 1 (Homo sapiens) (UniProt Q00613). As to the kind of experiment: ATG_HSE_CIS: Attagene CIS-FACTORIAL HepG2 Assay for human Heat Shock Transcription Factor 1 (HSE) (AID 2282953). The following applies: HepG2 HSE cis-reporter, Attagene RNA transcription; actives raise or lower the signal. Put shortly: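 Read-out: fluorescence of reporter-specific RT-PCR fragments separated by capillary electrophoresis. HepG2 carrying transfected cis-element reporter units; 24 h dosing; activity fitted in both directions relative to DMSO baseline.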

Experiment [8] can be described thus: ATG_MRE_CIS: Attagene CIS-FACTORIAL HepG2 Assay for human Metal Responsive Element (MRE) (AID 2282954). As to conditions: HepG2 MRE cis-reporter transcription, Attagene multiplex; actives raise or lower the signal. In a few lines: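 HepG2 cells transiently transfected with multiple cis-element reporter units measure endogenous MTF1-driven transcription. After 24 h compound exposure, reporter mRNA is quantified by RT-PCR with 6-FAM labelling, HpaI digestion and capillary electrophoresis; bidirectional fits versus DMSO.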

A short description of experiment [9]: ATG_PBREM_CIS: Attagene CIS-FACTORIAL HepG2 Assay for human Phenobarbital-responsive Enhancer Module (PBREM) (AID 2282955). The following applies: HepG2 PBREM cis-reporter, Attagene multiplexed transcription; actives raise or lower the signal. In a few lines: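 HepG2, transient MRTU transfection, 24 h dosing; RNA → oligo(dT) RT → PCR → 6-FAM extension → HpaI → CE. Bidirectional fit vs DMSO.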

Experiment [10] concerns the target Paired box protein Pax-6 (Homo sapiens) (UniProt P26367). As to the kind of experiment: ATG_Pax6_CIS: Attagene CIS-FACTORIAL HepG2 Assay for human Paired Box 6 (PAX6) (AID 2282956). The following applies: HepG2 CIS-FACTORIAL PAX6 reporter transcription, RNA readout; actives raise or lower the signal. In a few lines:
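After twenty-four hours of chemical exposure, transfected HepG2 cells are harvested for RNA. Cis-promoter reporter transcripts are amplified, fluorescently labelled and sized by capillary electrophoresis, with gain and loss of signal scored against DMSO.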

Experiment [11] in a line: ATG_PXRE_CIS: Attagene CIS-FACTORIAL HepG2 Assay for human Pregnane X Receptor Element (PXRE) (AID 2282957). The following applies: HepG2 Attagene CIS-FACTORIAL PXRE reporter, mRNA; actives raise or lower the signal. Put shortly:
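Cells: HepG2, transiently transfected reporter units under cis promoter control. Exposure: 24 h. Detection: reporter mRNA via RT-PCR/CE fluorescence; bidirectional fitting, DMSO-referenced.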

Experiment [12] is described as follows: ATG_PPRE_CIS: Attagene CIS-FACTORIAL HepG2 Assay for human Peroxisome Proliferator-activated Response Element (PPRE) (AID 2282958). The following applies: HepG2 PPRE cis-element reporter, Attagene transcription factor profiling; actives raise or lower the signal. In a few lines: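 Transcript-level reporter induction in transfected HepG2 cells after 24 h chemical exposure, quantified by fluorescence from RT-PCR products separated by capillary electrophoresis.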

A short description of experiment [13]: ATG_RORE_CIS: Attagene CIS-FACTORIAL HepG2 Assay for human RAR-related Orphan Receptor Element (RORE) (AID 2282959). The following applies: HepG2 Attagene cis-factorial RORE reporter, mRNA; actives raise or lower the signal. In a few lines:
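Multiplexed reporter assay measuring mRNA induction from a cis promoter element in transiently transfected HepG2 cells after 24 h treatment. Detection via RT-PCR and capillary electrophoresis fluorescence; DMSO serves as baseline.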

The nature of experiment [14]: ATG_Sox_CIS: Attagene CIS-FACTORIAL HepG2 Assay for human SRY-box transcription factor (SOX) (AID 2282960). The following applies: HepG2 Attagene cis-factorial SOX reporter, mRNA; actives raise or lower the signal. Put shortly: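 Cells were transfected with reporter constructs under cis-regulatory promoters, then exposed to chemicals for 24 h. Reporter transcripts were quantified by fluorescence after RT-PCR and capillary electrophoresis; activity was fitted in both directions against DMSO.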

The target of experiment [15] is Transcription factor Sp1 (Homo sapiens) (UniProt P08047). As to the kind of experiment: ATG_Sp1_CIS: Attagene CIS-FACTORIAL HepG2 Assay for human Specificity Protein 1 (Sp1) (AID 2282961). As to conditions: HepG2 Sp1 cis-reporter transcription, actives raise or lower the signal. Put shortly:
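Measures mRNA induction of an Sp1-linked reporter in HepG2 cells 24 h post-dosing. Multiplexed reporters read by RT-PCR and capillary electrophoresis; DMSO serves as negative control and baseline.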

Experiment [16] is described as follows: ATG_SREBP_CIS: Attagene CIS-FACTORIAL HepG2 Assay for human Sterol Regulatory Element Binding (SREBP) (AID 2282962). As to conditions: HepG2 Attagene cis-factorial SREBP reporter, mRNA; actives raise or lower the signal. In a few lines:
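Twenty-four hours after chemical dosing of transfected HepG2 cultures, reporter RNA was converted to cDNA, amplified, end-labelled with 6-FAM and resolved by capillary electrophoresis. Responses were fitted relative to DMSO.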

Experiment [17] concerns the target Signal transducer and activator of transcription 3 (Homo sapiens) (UniProt P40763). As to the kind of experiment: ATG_STAT3_CIS: Attagene CIS-FACTORIAL HepG2 Assay for human Signal Transducer and Activator of Transcription 3 (STAT3) (AID 2282963). As to conditions: HepG2, Attagene cis-factorial STAT3 reporter transcription; actives raise or lower the signal. Put shortly: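 HepG2 cells transiently transfected with cis-element-driven multiple reporter transcription units; after 24 h chemical exposure, reporter mRNA measured by RT-PCR, 6-FAM primer-extension labelling, HpaI digestion and capillary electrophoresis. Bidirectional fitting versus DMSO baseline.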

Experiment [18] is described as follows: ATG_TA_CIS: Attagene CIS-FACTORIAL HepG2 Assay for human TA Basal Promoter (AID 2282964). As to conditions: HepG2 Attagene CIS-factorial TA basal promoter reporter; actives raise or lower the signal. In a few lines: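 Transfected HepG2, 24 h compound exposure; RNA → RT-PCR → FAM primer extension → HpaI cut → CE fluorescence. Gain/loss-of-signal fitted against DMSO negative control. Background-control readout.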

Experiment [19] is described as follows: ATG_TCF_b_cat_CIS: Attagene CIS-FACTORIAL HepG2 Assay for human T-Cell-Factor with beta-catenin (TCF/b-cat) (AID 2282965). As to conditions: HepG2 TCF/beta-catenin cis-reporter transcription, actives raise or lower the signal. In a few lines: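 HepG2 cells transiently transfected with multiple cis-promoter-regulated reporter transcription units, so endogenous transcription factor activity is measured. Reporter mRNA read 24 hours after dosing by RT-PCR, fluorescent labelling and capillary electrophoresis; bidirectional fitting against DMSO.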

The target of experiment [20] is Bile acid receptor (Homo sapiens) (UniProt Q96RI1). As to the kind of experiment: ATG_IR1_CIS: Attagene CIS-FACTORIAL HepG2 Assay for human Nuclear Receptor Subfamily 1 Group H Member 4 (NR1H4), IR1 submotif (AID 2282946). The following applies: IR1 reporter transcription, actives raise or lower the signal. Put shortly:
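Transient MRTU transfection, HepG2; 24 h dosing; RNA → RT-PCR → 6-FAM primer extension → HpaI digest → capillary electrophoresis fluorescence. Gain/loss of signal fitted relative to DMSO.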

Activity calls are given as the source filed them. Rule for the calls: active = hit-call score of the fitted dose curve at least 0.9, where 1 is the maximum; inactive = score below 0.9.

Paired box protein Pax-6 (Homo sapiens), sequence (P26367 whole entry, looked up): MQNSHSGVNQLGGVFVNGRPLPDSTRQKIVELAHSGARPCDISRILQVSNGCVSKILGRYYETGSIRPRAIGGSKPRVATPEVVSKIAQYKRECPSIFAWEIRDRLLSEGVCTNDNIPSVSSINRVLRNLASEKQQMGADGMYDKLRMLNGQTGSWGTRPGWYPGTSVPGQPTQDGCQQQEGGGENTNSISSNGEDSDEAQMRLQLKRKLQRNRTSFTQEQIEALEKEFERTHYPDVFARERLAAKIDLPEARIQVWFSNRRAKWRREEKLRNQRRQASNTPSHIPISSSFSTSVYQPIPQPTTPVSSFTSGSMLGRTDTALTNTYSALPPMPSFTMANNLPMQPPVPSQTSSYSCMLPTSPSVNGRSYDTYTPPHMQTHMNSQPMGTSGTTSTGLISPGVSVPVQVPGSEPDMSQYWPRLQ
Hepatocyte nuclear factor 6 (Homo sapiens), sequence (Q9UBC0 whole entry, looked up): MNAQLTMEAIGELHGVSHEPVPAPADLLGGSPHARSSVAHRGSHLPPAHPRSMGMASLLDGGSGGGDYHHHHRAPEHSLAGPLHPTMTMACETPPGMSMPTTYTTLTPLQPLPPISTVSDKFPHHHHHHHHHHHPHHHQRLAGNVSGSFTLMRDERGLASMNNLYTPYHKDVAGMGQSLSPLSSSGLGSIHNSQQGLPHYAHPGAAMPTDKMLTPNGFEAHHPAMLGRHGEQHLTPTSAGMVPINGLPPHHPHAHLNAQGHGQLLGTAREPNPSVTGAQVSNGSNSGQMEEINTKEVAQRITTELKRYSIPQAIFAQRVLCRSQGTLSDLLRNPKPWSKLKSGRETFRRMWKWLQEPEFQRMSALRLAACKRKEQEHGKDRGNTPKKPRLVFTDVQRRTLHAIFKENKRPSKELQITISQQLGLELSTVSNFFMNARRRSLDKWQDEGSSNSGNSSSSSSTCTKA
Hypoxia-inducible factor 1-alpha (Homo sapiens), sequence (Q16665 whole entry, looked up): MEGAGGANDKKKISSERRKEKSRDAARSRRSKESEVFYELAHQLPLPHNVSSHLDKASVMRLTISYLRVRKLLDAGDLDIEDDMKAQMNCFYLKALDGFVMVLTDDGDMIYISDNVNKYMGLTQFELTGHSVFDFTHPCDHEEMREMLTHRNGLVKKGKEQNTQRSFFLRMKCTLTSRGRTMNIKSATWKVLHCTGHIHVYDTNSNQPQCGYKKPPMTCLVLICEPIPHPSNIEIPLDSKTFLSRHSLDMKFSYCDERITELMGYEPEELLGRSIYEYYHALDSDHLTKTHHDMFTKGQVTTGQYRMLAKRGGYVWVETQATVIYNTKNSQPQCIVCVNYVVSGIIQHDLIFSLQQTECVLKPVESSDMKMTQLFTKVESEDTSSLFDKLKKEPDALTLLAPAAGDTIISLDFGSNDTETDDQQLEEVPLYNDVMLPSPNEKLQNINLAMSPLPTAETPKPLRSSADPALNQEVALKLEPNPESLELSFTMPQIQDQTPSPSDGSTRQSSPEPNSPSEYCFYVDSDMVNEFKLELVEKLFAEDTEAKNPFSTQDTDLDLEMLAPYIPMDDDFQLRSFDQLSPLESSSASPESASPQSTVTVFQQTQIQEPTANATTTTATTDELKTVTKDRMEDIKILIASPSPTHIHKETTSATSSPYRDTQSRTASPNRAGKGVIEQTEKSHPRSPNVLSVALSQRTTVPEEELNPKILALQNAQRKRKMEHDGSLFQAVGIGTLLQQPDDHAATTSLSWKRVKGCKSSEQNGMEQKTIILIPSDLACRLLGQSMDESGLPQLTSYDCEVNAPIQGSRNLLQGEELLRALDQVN
Signal transducer and activator of transcription 3 (Homo sapiens), sequence (P40763 whole entry, looked up): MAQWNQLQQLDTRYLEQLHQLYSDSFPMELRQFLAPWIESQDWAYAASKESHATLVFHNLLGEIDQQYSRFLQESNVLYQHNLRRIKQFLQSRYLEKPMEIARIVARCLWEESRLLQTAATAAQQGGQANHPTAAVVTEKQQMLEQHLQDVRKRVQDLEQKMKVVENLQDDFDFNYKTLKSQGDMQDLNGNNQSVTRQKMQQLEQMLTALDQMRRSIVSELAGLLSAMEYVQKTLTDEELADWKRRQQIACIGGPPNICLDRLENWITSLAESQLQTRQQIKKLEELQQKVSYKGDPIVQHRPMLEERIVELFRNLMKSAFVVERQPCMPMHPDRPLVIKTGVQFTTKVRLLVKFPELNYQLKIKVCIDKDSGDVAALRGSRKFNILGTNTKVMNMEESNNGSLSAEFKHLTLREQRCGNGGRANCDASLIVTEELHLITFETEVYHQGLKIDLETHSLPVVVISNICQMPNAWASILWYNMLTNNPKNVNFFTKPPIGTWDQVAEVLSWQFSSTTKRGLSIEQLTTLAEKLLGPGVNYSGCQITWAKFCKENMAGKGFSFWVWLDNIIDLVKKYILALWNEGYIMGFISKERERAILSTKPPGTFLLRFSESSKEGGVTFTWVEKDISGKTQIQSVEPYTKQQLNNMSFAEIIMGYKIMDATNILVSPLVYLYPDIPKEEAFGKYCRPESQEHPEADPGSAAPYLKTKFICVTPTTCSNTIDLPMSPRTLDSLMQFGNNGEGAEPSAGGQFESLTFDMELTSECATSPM
Heat shock factor protein 1 (Homo sapiens), sequence (Q00613 whole entry, looked up, the tested form may be a part): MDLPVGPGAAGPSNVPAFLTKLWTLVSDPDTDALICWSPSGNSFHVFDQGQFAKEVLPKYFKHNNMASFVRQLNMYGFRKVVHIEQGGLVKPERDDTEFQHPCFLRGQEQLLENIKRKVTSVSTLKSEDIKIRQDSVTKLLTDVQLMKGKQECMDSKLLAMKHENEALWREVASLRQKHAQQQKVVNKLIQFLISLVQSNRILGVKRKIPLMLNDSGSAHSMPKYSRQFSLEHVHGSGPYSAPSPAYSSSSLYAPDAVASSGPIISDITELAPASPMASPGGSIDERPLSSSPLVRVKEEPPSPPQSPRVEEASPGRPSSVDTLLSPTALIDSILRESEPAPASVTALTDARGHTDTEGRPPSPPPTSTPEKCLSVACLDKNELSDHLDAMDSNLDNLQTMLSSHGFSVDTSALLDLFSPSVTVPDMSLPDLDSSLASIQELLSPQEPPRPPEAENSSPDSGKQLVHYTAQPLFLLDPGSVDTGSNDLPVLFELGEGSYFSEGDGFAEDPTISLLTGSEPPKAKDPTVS
Transcription factor Sp1 (Homo sapiens), sequence (P08047 whole entry, looked up): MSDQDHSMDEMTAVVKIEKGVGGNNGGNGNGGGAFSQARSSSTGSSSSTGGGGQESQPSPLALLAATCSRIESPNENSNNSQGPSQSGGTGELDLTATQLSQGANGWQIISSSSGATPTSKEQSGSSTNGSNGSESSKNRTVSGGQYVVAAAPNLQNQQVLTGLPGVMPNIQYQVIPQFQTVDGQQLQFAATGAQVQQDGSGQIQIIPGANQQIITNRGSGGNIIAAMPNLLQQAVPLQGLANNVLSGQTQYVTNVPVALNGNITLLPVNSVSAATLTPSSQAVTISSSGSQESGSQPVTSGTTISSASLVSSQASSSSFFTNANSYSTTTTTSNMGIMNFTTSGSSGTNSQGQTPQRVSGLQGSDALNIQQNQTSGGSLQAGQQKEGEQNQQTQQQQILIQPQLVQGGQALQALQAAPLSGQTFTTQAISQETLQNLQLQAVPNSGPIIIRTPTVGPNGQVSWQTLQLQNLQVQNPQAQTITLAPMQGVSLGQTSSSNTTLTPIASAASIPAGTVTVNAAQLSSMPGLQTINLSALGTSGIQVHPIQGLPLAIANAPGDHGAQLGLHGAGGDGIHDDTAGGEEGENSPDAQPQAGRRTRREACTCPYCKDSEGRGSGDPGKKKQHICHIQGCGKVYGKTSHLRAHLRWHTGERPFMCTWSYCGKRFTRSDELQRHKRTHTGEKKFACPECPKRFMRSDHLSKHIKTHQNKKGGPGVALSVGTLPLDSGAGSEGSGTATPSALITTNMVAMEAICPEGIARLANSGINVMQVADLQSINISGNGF
Bile acid receptor (Homo sapiens), sequence (Q96RI1 whole entry, looked up): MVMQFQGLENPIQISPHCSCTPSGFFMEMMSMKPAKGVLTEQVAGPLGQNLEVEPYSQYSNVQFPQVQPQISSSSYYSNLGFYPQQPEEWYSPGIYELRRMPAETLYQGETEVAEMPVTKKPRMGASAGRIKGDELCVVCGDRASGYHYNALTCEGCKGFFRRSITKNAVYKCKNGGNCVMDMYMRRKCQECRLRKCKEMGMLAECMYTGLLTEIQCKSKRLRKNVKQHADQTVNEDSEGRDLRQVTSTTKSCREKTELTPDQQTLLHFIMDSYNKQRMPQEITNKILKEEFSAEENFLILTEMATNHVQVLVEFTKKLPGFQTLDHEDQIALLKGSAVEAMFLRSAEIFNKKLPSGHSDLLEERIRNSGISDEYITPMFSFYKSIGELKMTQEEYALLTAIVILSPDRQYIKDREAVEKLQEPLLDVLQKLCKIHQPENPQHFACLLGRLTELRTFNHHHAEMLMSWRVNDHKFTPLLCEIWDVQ

Regarding `O=c1n(CC2CO2)c(=O)n(CC2CO2)c(=O)n1CC1CO1` (configuration not stated), the AC50 in experiment [1] is 32.7 µM (active); in experiment [8], 59 µM (active); in [10], 59.6 µM (active); in experiment [11], 21.3 µM (active); in experiment [13], 65.3 µM (active); in experiment [14], 65.2 µM (active). Moreover, the half-maximal activity concentration (AC50) in experiment [15] was 17.1 µM (active). The outcome in experiment [2], in experiment [3], in experiment [4], in experiment [5], in [6] and in [7] was inactive. The outcome in [9], in experiment [12], in [16], in [17], in experiment [18] and in experiment [19] was inactive.
`O=C(O)c1cccc(Oc2ccccc2)c1`: the outcome in experiment [1], in [2], in [3], in experiment [4], in experiment [5] and in [6] was inactive. For the same molecule, the call in [7], in experiment [8], in experiment [9], in [10], in [11] and in experiment [13] was inactive. The call in experiment [14], in [15], in experiment [16], in experiment [17], in [18] and in experiment [19] was inactive. For the same molecule, in experiment [12], the concentration at half-maximal activity (AC50) was 48.3 µM (active).
Consider `CC/C(=C\C(=N/O)C(N)=O)C(C)[N+](=O)[O-]` (configuration not stated), for which the call in [1], in experiment [2], in experiment [3], in experiment [4], in experiment [5] and in [6] was inactive. The molecule was classed as inactive in experiment [7], in [8], in experiment [9], in [10], in experiment [11] and in [12]. The outcome in [13], in experiment [15], in experiment [16], in experiment [17] and in experiment [18] was inactive. Also, the AC50 in [19] was 100 µM (active).
As for `O=C(CCCCCCCCc1cccnc1)N1CCC(C=C(c2ccccc2)c2ccccc2)CC1`, the molecule was classed as inactive in [1] and in experiment [3]. The AC50 in [2] was 16.7 µM (active); in [4] it was 59.8 µM (active); in experiment [5], 1.37 µM (active); in [6] it was 23.9 µM (active); in experiment [7] it was 15.9 µM (active); in experiment [8], 2.78 µM (active). Besides, the AC50 in experiment [10] is 9.32 µM (active); in experiment [11], 0.438 µM (active); in experiment [12], 1.07 µM (active); in [15], 8.56 µM (active); in [16], 8.12 µM (active); in [17], 19.5 µM (active). Also, the AC50 in experiment [18] is 16.1 µM (active); in [19], 8.08 µM (active).
As for `Nc1cccc(N)c1`, the outcome in experiment [20], in experiment [2], in [3], in [4], in experiment [5] and in experiment [6] was inactive. Moreover, the result in experiment [7], in experiment [8], in experiment [9], in experiment [10], in experiment [11] and in experiment [13] was inactive. Further, the outcome in experiment [15], in experiment [16], in experiment [17], in experiment [18] and in [19] was inactive.
Turning to `CCOCCOCCOCCO`, the outcome in experiment [20], in experiment [2], in experiment [3], in [4], in [5] and in experiment [6] was inactive. The result in experiment [7], in [8], in [9], in experiment [10], in [11] and in experiment [13] was inactive. In addition, the outcome in experiment [14], in [15], in experiment [16], in experiment [17], in experiment [18] and in [19] was inactive.

For orientation: AC50 means the concentration at which the activity in the assay is half-maximal.

Values taken from PubChem BioAssay (EPA / NIEHS).
